Screens (PubChem BioAssay)
TDP1 inh: qHTS Assay for Inhibitors of Tyrosyl-DNA Phosphodiesterase (TDP1) | AID 485290, 2010 | 350,000 compounds, 0.28% hits | Potency, µM (titrated, usually from 130 µM), inactives show top-dose activity change, negative = inhibition, most hits filed as inhibitors | recombinant TDP1, AlphaScreen DNA substrate cleavage; note: potency is the fitted concentration of half-maximal effect; nearly all actives have a fitted effect of over 40% in size
Target sequence (Q9NUW8 whole entry, looked up): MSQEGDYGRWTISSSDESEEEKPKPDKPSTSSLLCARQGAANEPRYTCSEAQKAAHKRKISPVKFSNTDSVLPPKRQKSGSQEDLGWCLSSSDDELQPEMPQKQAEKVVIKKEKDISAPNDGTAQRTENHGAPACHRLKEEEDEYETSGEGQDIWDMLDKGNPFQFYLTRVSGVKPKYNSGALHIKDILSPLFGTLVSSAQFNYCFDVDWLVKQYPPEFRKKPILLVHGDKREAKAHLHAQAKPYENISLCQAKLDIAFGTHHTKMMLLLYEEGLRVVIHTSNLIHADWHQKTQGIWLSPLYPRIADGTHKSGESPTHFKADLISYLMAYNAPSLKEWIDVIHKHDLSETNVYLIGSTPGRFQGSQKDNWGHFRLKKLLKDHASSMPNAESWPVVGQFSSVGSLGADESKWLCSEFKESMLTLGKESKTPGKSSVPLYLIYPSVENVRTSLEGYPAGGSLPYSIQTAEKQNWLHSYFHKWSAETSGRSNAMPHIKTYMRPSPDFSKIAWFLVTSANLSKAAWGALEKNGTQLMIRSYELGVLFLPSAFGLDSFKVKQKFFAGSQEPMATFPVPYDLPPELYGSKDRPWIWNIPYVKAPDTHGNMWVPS
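Recombinant E. coli-expressed Tdp1 (1 nM) preincubated with compound 15 min at RT, then 5'-biotin/3'-phosphotyrosine-FITC DNA substrate (15 nM) added for 5 min. AlphaScreen beads (10 ug/ml) added, 10 min RT; tyrosine-FITC cleavage read as signal loss.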
TDP1 cell noCPT: qHTS for Inhibitors of human tyrosyl-DNA phosphodiesterase 1 (TDP1): qHTS in cells in absence of CPT; AID 686978, 2013; 420,000 compounds, 15% hits; DT40 Tdp1-/- hTDP1 cells, no CPT, ATP luminescence, 48 h; Potency, µM (doses to about 46.2 µM), for the others: at the top dose activity change, negative = growth inhibition, actives largely listed as inhibitors; note: potency is the fitted concentration of half-maximal effect; nearly all actives have a fitted effect of over 55% in size
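Readout: luminescence from CellTiter-Glo after 30 min in the dark at RT. Cells: DT40 Tdp1-/- with stable hTDP1, 400/well. Exposure: compounds alone, ≥48 hr, 37 °C.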
Giardia killer: Small Molecules that selectively kill Giardia lamblia: qHTS. Giardia lamblia trophozoite viability. activity change, % at 7.66 µM, hits read low. 340,000 compounds, 0.15% hits. AID 540267, 2011; in the data active = activity change below about -80%; inconclusive = between about -30% and that limit;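 note: parasites exposed to compound for two days anaerobically before the ATP read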
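Viability, read as ATP luminescence: trophozoites at 100 cells/well, compound added, 48 hrs anaerobic at 37 deg C, then 15-30 min room-temperature development before reading.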
IL1B secr inh: qHTS for Inhibitors of Inflammasome Signaling: IL-1-beta AlphaLISA Primary Screen; THP-1 LPS/ATP IL-1B secretion, AlphaLISA, 16 h; active compounds read low; activity change, % at 57.5 µM; 360,000 compounds, 4.7% hits; in the data active = activity change below about -50%; inconclusive = mostly about -30% to -49%
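Secreted IL-1B measured by AlphaLISA bead assay after 16 h compound exposure of THP-1 cells; compounds (final up to 57.5 uM) added 1 h before LPS (250 ng/mL) and ATP (1.25 mM) stimulation; lower signal means less secretion.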
TDP1 cell CPT: qHTS for Inhibitors of human tyrosyl-DNA phosphodiesterase 1 (TDP1): qHTS in cells in presence of CPT; AID 686979, 2013; Potency, µM (doses to about 46.2 µM), without a hit: top-dose activity change, negative = growth inhibition, most hits filed as inhibitors; chicken DT40 Tdp1-/-;hTDP1 cells + 20 nM CPT, ATP luminescence, 48 h; 420,000 compounds, 12% hits; note: potency is the fitted concentration of half-maximal effect; nearly all actives have a fitted effect of over 55% in size
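Chicken DT40 Tdp1-/- cells stably complemented with human TDP1 were seeded at 400 cells/well in medium containing 20 nM camptothecin, exposed to pin-transferred compounds, and grown at 37 °C for at least 48 hr. Viability was read as ATP luminescence.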
ELG1 repair inh: qHTS screen for small molecules that inhibit ELG1-dependent DNA repair in human embryonic kidney (HEK293T) cells expressing luciferase-tagged ELG1; Potency, µM (titrated, usually from 46.1 µM), inactives show at the top dose activity change, negative = inhibition, usual class: inhibitors; HEK293T ELG1-luciferase reporter, luminescence, 16 h; DNA damage induced by 5-fluorouridine; AID 504467, 2011; 330,000 compounds, 2.3% hits; note: potency is the fitted concentration of half-maximal effect; nearly all actives have a fitted effect of over 55% in size
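In this reporter screen, reduction of luminescence relative to DMSO vehicle indicated activity. Compounds and 5-fluorouridine were added together to 2,000 cells per well, incubated for 16 hr at 37 °C, then developed with ONE-Glo.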
An asterisk follows results filed as active; [ ] = another dose, or the depositor's remark. Hits are enriched below; roughly 19% of the tested compounds scored in any of these assays. Unless noted, calls come from the whole dose curve; as a rule, active = well fitted curve in the direction sought with a large enough effect; inconclusive = small, poorly fitted or top-dose-only effect, or another doubt; inactive = no such curve, though single readings can be large; an effect the other way counts as inactive or inconclusive. % is set by controls: 0 for no effect and ±100 for the full control effect.

Cc1cc(C)c(NC(=O)c2cc(C(=O)O)ccc2C(=O)O)c([N+](=O)[O-])c1 was read as TDP1 inh 6%, TDP1 cell noCPT -20%, Giardia killer -10, IL1B secr inh 10, TDP1 cell CPT 1% and ELG1 repair inh -26%.
For CCc1ccc(NC(=O)c2sc(-n3nc(C)c(CCC(C)C)c3C)nc2C)cc1 the results were TDP1 inh 2%, TDP1 cell noCPT inconclusive and TDP1 cell CPT inconclusive.
For O=C(NCc1ccccc1Cl)C1CCN(S(=O)(=O)c2ccc(-n3cnnn3)cc2)CC1 the results were TDP1 inh 10%, TDP1 cell noCPT -11%, Giardia killer 0, IL1B secr inh -11, TDP1 cell CPT 0% and ELG1 repair inh inconclusive.
Screening COc1ccc(C2CC(=O)c3c(C)nc(N4CCN(C=O)CC4)nc3C2)c(OC)c1 (centres undefined) returned TDP1 inh 6%.
CCOc1cc(C(=S)N2CCOCC2)ccc1OS(=O)(=O)c1ccccc1[N+](=O)[O-] was read as TDP1 inh 0%, TDP1 cell noCPT inconclusive, Giardia killer inconclusive, IL1B secr inh -3, TDP1 cell CPT inconclusive and ELG1 repair inh inconclusive.
CC(C)OCCCNC(=O)c1ccc(Cn2c(=O)c3cccn3c3cccnc32)cc1 was read as TDP1 inh 5%, TDP1 cell noCPT -7% and TDP1 cell CPT -10%.
O=C1ON=C(c2ccccc2)/C1=C/c1ccc(OS(=O)(=O)c2ccccc2)cc1 was read as TDP1 inh 3%, TDP1 cell noCPT inconclusive, Giardia killer 43, IL1B secr inh 9, TDP1 cell CPT -27% and ELG1 repair inh 16%.
For C[C@@]12C(=O)NCC(=O)N1[C@@H]1c3cc(Br)ccc3OC[C@@H]1[C@@H]2c1ccccc1 the results were TDP1 inh 1%, TDP1 cell noCPT -23%, Giardia killer -29, IL1B secr inh 0, TDP1 cell CPT 10% and ELG1 repair inh inconclusive.
Screening Cc1sc2ncnc(N3CCC(C(=O)Nc4cc(S(C)(=O)=O)ccc4Cl)CC3)c2c1C returned TDP1 inh -3%, TDP1 cell noCPT 18µM*, Giardia killer 22, IL1B secr inh inconclusive, TDP1 cell CPT 13µM* and ELG1 repair inh inconclusive.
For CCCCN(CC)CCNC(=O)c1ccc2c(Cl)c3c(nc2c1)CCC3 the results were TDP1 cell noCPT 16µM*, Giardia killer -29, IL1B secr inh inconclusive, TDP1 cell CPT inconclusive and ELG1 repair inh 25%.
`CCn1c(SCC(=O)c2ccc(O)c(O)c2)nnc1-c1ccc(C)cc1` gave TDP1 inh -4%, TDP1 cell noCPT inconclusive, Giardia killer -12, IL1B secr inh 49, TDP1 cell CPT 23µM* and ELG1 repair inh -7%.
Cc1ccc(OCCCSc2nc(-c3ccc(C(C)(C)C)cc3)nc3cc(=O)[nH]n23)cc1C was read as TDP1 inh 0%, TDP1 cell noCPT 26µM* and TDP1 cell CPT inconclusive.
`COc1ccc(N(C(C)C(=O)N/N=C/c2ccc(OC)c(OC)c2)S(C)(=O)=O)cc1` (centres undefined) gave TDP1 inh 3%, TDP1 cell noCPT 7%, Giardia killer 2, IL1B secr inh 0, TDP1 cell CPT inconclusive and ELG1 repair inh 10%.
For COC(=O)c1ccc(NS(=O)(=O)c2ccc3[nH]c4c(c3c2)CCCCC4)cc1 the results were TDP1 inh 7%.
O=C1N=C(N2CCN(c3ccccc3)CC2)SC1Cc1ccccc1 (centres undefined) was read as TDP1 inh 0%, TDP1 cell noCPT inconclusive, Giardia killer 4, IL1B secr inh 4, TDP1 cell CPT inconclusive and ELG1 repair inh -2%.
For Cc1ccc(C)c(S(=O)(=O)N2CCCC2CNC(=O)C(=O)NCc2ccccc2C)c1 (centres undefined) the results were TDP1 cell noCPT inconclusive, Giardia killer -7, IL1B secr inh -17, TDP1 cell CPT inconclusive and ELG1 repair inh 15µM*.
Screening COc1ccccc1NC(=O)c1ccc(-c2nn(C)c(=O)c3ccccc23)cc1 returned TDP1 inh 6%, TDP1 cell noCPT 21µM*, Giardia killer inconclusive, IL1B secr inh -56*, TDP1 cell CPT inconclusive and ELG1 repair inh inconclusive.
`CCc1nc2ccc(C(=O)NCC3CCCCC3)cn2c1N(CCC(C)C)CCN(C)C` gave TDP1 cell noCPT 26µM*, IL1B secr inh 18 and TDP1 cell CPT 18µM*.
`CCc1ccccc1NC(=O)[C@H](Cc1ccccc1)N1Cc2ccccc2C1=O` gave TDP1 inh 5%, TDP1 cell noCPT inconclusive and TDP1 cell CPT inconclusive.
N#Cc1ccccc1S(=O)(=O)N1CCN(C(=O)C2CCCC2)CC1 was read as TDP1 cell noCPT -10%, Giardia killer -14, IL1B secr inh 32, TDP1 cell CPT -7% and ELG1 repair inh -3%.
CCOc1ccc(NC(=O)CNC(=O)c2nn(-c3ccc(OC)cc3)c(=O)c3ccccc23)cc1 was read as TDP1 inh 6%, TDP1 cell noCPT 12µM*, Giardia killer -16, IL1B secr inh 91, TDP1 cell CPT -23% and ELG1 repair inh inconclusive.
Screening COc1ccc(-c2noc(N3CCC(C(=O)N(C)c4ccccc4)CC3)n2)cc1 returned TDP1 cell noCPT 29µM*, Giardia killer -20, IL1B secr inh -3, TDP1 cell CPT inconclusive and ELG1 repair inh -23%.
For CC1=C(C(=O)Nc2cccc(C(F)(F)F)c2)C2(CCCCC2)OC1=O the results were TDP1 inh 1%, TDP1 cell noCPT 16µM* and TDP1 cell CPT inconclusive.
